In PubChem BioAssay (NCATS):
Inconclusive results are not listed. A number with no mark means an inactive call. Calls of active or inactive are those of the source. Calls come from the whole dose curve; as a rule, active = well fitted cell-killing curve with a large enough effect; inconclusive = small, poorly fitted or top-dose-only effect, or effect the other way; inactive = no such curve, though single readings can be large or run the other way.

Assay: Quantitative High-Throughput drug screen in 47 multiple myeloma cell lines against the NCATS MIPE library collection: KMS28BM_JCRB cell viability assay (AID 1919874); note: nearly all actives have a fitted effect of over 35% in size
Conditions: CellTiter-Glo ATP, 48 h; series mostly up to 45.8 µM; viability, % of control: at the top concentration
Excerpt: PI: Beverly A. Mock Ph.D.
Laboratory of Cancer Biology and Genetics,
Center for Cancer Research, National Cancer Institute,
National Institute of Health, Bethesda, Maryland
Drug resistance and disease progression are common in multiple myeloma (MM) patients, underscoring the need for new therapeutic combinations. […] We hypothesized that effective combinations would reduce MYC expression and enhance p16 activity. […] These preclinical data identify potentially useful drug combinations for evaluation in drug-resistant MM and reveal potential mechanisms of combined drug sensitivity.
Described herein is the primary MIPE qHTS used to cherrypick compounds. Validated compounds were then further tested for potential synergistic activiy.
[1] Peat TJ, Gaikwad SM, Dubois W, Gyabaah-Kessie N, Zhang S, Gorjifard S, Phyo Z, Andres M, Hughitt VK, Simpson RM, Miller MA, Girvin AT, Taylor A, Williams D, D'Antonio N, Zhang Y, Rajagopalan A, Flietner E, Wilson K, Zhang X, Shinn P, Klumpp-Thomas C, McKnight C, Itkin Z, Chen L, Kazandijian D, Zhang J, Michalowski AM, Simmons JK, Keats J, Thomas CJ, Mock BA. Drug combinations identified by high-throughput screening promote cell cycle transition and upregulate Smad pathways in myeloma. Cancer Lett. 2023 Aug 1;568:216284. doi: 10.1016/j.canlet.2023.216284. Epub 2023 Jun 24. PMID: 37356470; PMCID: PMC10408729.
SEQUENCE No. (e.g., 1, 2, 3, etc.); […] (e.g., Cells, Incubation, Reagent, etc.); VALUE and DESCRIPTION.
1; Cells; 5 uL; white, solid bottom 1536-well Greiner assay plate.
2; Compounds; 23 nL; Kalypsis pin tool (Wako USA) equipped with a 1536-well pin head to transfer to the assay plates.
3; Incubation; 48 hours; 37C incubation.
4; Reagent;5uL; CellTiter Glo (Promega).
5; Detector; 425V; Luminescence; Viewlux PerkinElmer.
NOTES (numbers refer to Sequence numbers above)
1. The cell-based screening methods employed in this study were like those previously published. Briefly, the corresponding myeloma cell lines were screened in 1,536-well plates with 500 cells, 5-uL per well for inhibition of cell viability (assessed by measuring ATP levels with CellTiterGlo).
2. NCATS MIPE 4.0 library of approved and investigational drugs were added using the Kalypsis pin tool. Wells treated with DMSO only for 100% viability and media only for 0% viability were used as controls.
3. The assay plates were covered and incubated for 48 hours in a 37C, 5% CO2 incubator with controlled humidity.
4. After 48 hours, CellTilter-GloTM luminescent substrate mix (Promega) reagent was added to the assay plate and plates we incubated for 5 min at room temperature.
5. Signal was measured as median relative luminescence units on a ViewLux (PerkinElmer) multiplate reader.
[1] Heske CM, Davis MI, Baumgart JT, Wilson K, Gormally MV, Chen L, Zhang X, Ceribelli M, Duveau DY, Guha R, Ferrer M, Arnaldez FI, Ji J, Tran HL, Zhang Y, Mendoza A, Helman LJ, Thomas CJ. Matrix Screen Identifies Synergistic Combination of PARP Inhibitors and Nicotinamide Phosphoribosyltransferase (NAMPT) Inhibitors in Ewing Sarcoma. Clin Cancer Res. 2017 Dec 1;23(23):7301-7311. doi: 10.1158/1078-0432.CCR-17-1121. Epub 2017 Sep 12. PMID: 28899971; PMCID: PMC6636827.
Potency is the fitted concentration of half-maximal effect.

| Structure (SMILES) | Potency | viability, % of control [%] |
| --- | --- | --- |
| COc1cc2nccc(Oc3ccc(NC(=O)C4(C(=O)Nc5ccc(F)cc5)CC4)cc3)c2cc1OC | 20900 nM (active) | – |
| Nc1ncnc2c1c(-c1cccc(OCc3ccccc3)c1)cn2C1CC(CN2CCCC2)C1 (stereo not given) | 526 nM (active) | – |
| CC[C@H]1CN2CCc3cc(OC)c(OC)cc3[C@H]2C[C@@H]1C[C@@H]1NCCc2cc(OC)c(OC)cc21 | 235 nM (active) | – |
| CC(C)c1nn(-c2c(Cl)cccc2Cl)c2nc(Cc3ccc(OCCO)cc3)[nH]c(=O)c12 | 209 nM (active) | – |
| CC(O)C1C(=O)N2C(C(=O)O)=C(SC3CNC(C(=O)N(C)C)C3)C(C)C12 (stereo not given) | – | 110 |
| C=CC(=O)Nc1cccc(Oc2nc(Nc3ccc(N4CCN(C)CC4)cc3OC)ncc2Cl)c1 | 20900 nM (active) | – |
| Clc1cccc(-n2nnnc2NCc2ccccc2Oc2ccccn2)c1Cl | – | 109 |
| Nc1nccc(Oc2ccc(NC(=O)c3c[nH]cc(-c4ccc(F)cc4)c3=O)cc2F)c1Cl | 20900 nM (active) | – |
| Nc1ccc(S(=O)(=O)Nc2ncccn2)cc1 | – | 106 |
| CCCCc1nc2cc(C=CC(=O)NO)ccc2n1CCN(CC)CC | 187 nM (active) | – |
| CN(C)Cc1c(C(=O)NCCOc2ccc(C(=O)NO)cc2)oc2ccccc12 | 418 nM (active) | – |
| COC(=O)C[C@](O)(CCCC(C)(C)O)C(=O)O[C@@H]1C(OC)=C[C@]23CCCN2CCc2cc4c(cc2[C@H]13)OCO4 | 10500 nM (active) | – |
| COC(=O)[C@]12CCC(C)(C)C[C@@H]1[C@@H]1C(=O)C=C3[C@@]4(C)C=C(C#N)C(=O)C(C)(C)[C@@H]4CC[C@@]3(C)[C@]1(C)CC2 | 264 nM (active) | – |
| Nc1ccn([C@@H]2O[C@H](CO)[C@H](O)C2(F)F)c(=O)n1 | 5260 nM (active) | – |
| COC(=O)C1=C(C)NC(C)=C(C(=O)OCCN2CCN(C(c3ccccc3)c3ccccc3)CC2)C1c1cccc([N+](=O)[O-])c1 (stereo not given) | – | 124 |
| O=C(Nc1cn[nH]c1-c1nc2ccc(CN3CCOCC3)cc2[nH]1)NC1CC1 | 1050 nM (active) | – |
| CCCn1c(=O)c2[nH]c(-c3cnn(Cc4cccc(C(F)(F)F)c4)c3)nc2n(CC)c1=O | – | 114 |
| CCCCCCCCCC(=O)N[C@@H](Cc1c[nH]c2ccccc12)C(=O)N[C@H](CC(N)=O)C(=O)N[C@@H](CC(=O)O)C(=O)N[C@@H]1C(=O)NCC(=O)N[C@@H](CCCN)C(=O)N[C@@H](CC(=O)O)C(=O)N[C@H](C)C(=O)N[C@@H](CC(=O)O)C(=O)NCC(=O)N[C@H](CO)C(=O)N[C@@H]([C@@H](C)CC(=O)O)C(=O)N[C@@H](CC(=O)c2ccccc2N)C(=O)O[C@@H]1C | – | 125 |
| COCCOc1ccc2c(c1)ncn2-c1ccc2cccc(N3CCC(N)CC3)c2n1 | 16600 nM (active) | – |
| CNC(=O)c1ccccc1Nc1nc(Nc2ccc(N3CCOCC3)cc2OC)ncc1Cl | 935 nM (active) | – |

| Structure (SMILES) | Potency | viability, % of control [%] |
| --- | --- | --- |
| COc1ccc2c(c1)CC[C@@H](CN(C)CC(=O)O)[C@H]2c1ccccc1 | 1050 nM (active) | – |
| O=C(CCCCCCC(=O)Nc1ccc([C@H]2O[C@@H](CSc3nc(-c4ccccc4)c(-c4ccccc4)o3)C[C@@H](c3ccc(CO)cc3)O2)cc1)NO | 13200 nM (active) | – |
| Cc1ccc2nc(NC(=O)CSc3nc4c(c(=O)n3-c3ccccc3)SCC4)sc2c1 | 9350 nM (active) | – |
| C=CC(=O)Nc1cc2c(Nc3ccc(F)c(Cl)c3)ncnc2cc1OCCCN1CCOCC1 | 5260 nM (active) | – |
| O=C(Cc1ccc(-c2ccc(OCCN3CCOCC3)cc2)cn1)NCc1ccccc1 | 14.8 nM (active) | – |
| COc1cc2c(Oc3ccc(NC(=O)C4(C(=O)Nc5ccc(F)cc5)CC4)cc3F)ccnc2cc1OCCCN1CCOCC1 | 3320 nM (active) | – |
| C=CCn1c(=O)c2cnc(Nc3ccc(N4CCN(C)CC4)cc3)nc2n1-c1cccc(C(C)(C)O)n1 | 418 nM (active) | – |
| CC[C@@]1(O)C(=O)OCc2c1cc1n(c2=O)Cc2cc3cc(O)ccc3nc2-1 | 209 nM (active) | – |
| Cc1cn(-c2cc(NC(=O)c3ccc(C)c(Nc4nccc(-c5cccnc5)n4)c3)cc(C(F)(F)F)c2)cn1 | – | 96.2 |
| COc1ccc(-c2cc3c(C)nc(N)nc3n(C3CCC(OCCO)CC3)c2=O)cn1 (stereo not given) | 59 nM (active) | – |
| Cc1ccc(C(N)=O)cc1Nc1nccc(-c2cn(C(C)C)c3cnccc23)n1 | 5900 nM (active) | – |
| Clc1cccc(-c2nnnn2Cc2cccnc2)c1Cl | – | 102 |
| CN1CCN(Cc2ccc(NC(=O)Nc3ccc(Oc4cc(NC(=O)C5CC5)ncn4)cc3)cc2C(F)(F)F)CC1 | 209 nM (active) | – |
| CC(=O)Nc1nc(C)c(-c2ccc(Cl)c(S(=O)(=O)NCCO)c2)s1 | 18700 nM (active) | – |
| O=C(NCCS(=O)(=O)c1ccc(C(F)(F)F)cn1)c1ccc(Cl)cc1 | – | 105 |
| NC(=O)Nc1cc(-c2cccc(F)c2)sc1C(=O)N[C@H]1CCCNC1 | 1870 nM (active) | – |
| Cc1[nH]c2ccccc2c1CCNCc1ccc(C=CC(=O)NO)cc1 | 52.6 nM (active) | – |
| Cc1ccc(NC(=O)C2(c3ccc4c(c3)OC(F)(F)O4)CC2)nc1-c1cccc(C(=O)O)c1 | 41.8 nM (active) | – |
| Cc1ccc(-c2ncn(-c3ccc(Nc4nccc(-c5cccc(N6CCOCC6)c5)n4)cc3)n2)cn1 | 74.3 nM (active) | – |
| C=C1C(=CC=C2CCCC3(C)[C@@H]([C@H](C)C=CC=CC(O)(CC)CC)CC[C@@H]23)C[C@@H](O)C[C@@H]1O (stereo not given in full) | 20900 nM (active) | – |
